Among all 1,100 compounds or so, about 860 (78%) were called active. Another 19% or so got no clear call; they are omitted. The set was probably picked from earlier hits. Some of the results follow. Unmarked numbers belong to inactive results. Calls come from the whole dose curve; as a rule, active = well fitted activation curve with a large enough effect; inconclusive = small, poorly fitted or top-dose-only effect; inactive = flat fitted curve, though single readings scatter.
Potency is the fitted concentration of half-maximal effect.

The assay is described as follows: qHTS of Nrf2 Activators: Hit Validation in Primary Assay. For activation: 0% is about no effect. Note: nearly all actives have a fitted effect of over 70% in size. Particulars: Nrf2/ARE reporter cell assay; Potency: activation; series mostly up to 46.1 µM; activation: at the top concentration. An excerpt:
Many diseases have some form of oxidative stress injury and ties to inflammation, causing a host of problems for the patient. The antioxidant response element (ARE) plays an important role in alleviating the harmful effects of oxidative stress. The antioxidant response element (ARE) is a transcriptional regulatory element involved in the activation of genes coding for a number of antioxidant proteins and detoxifying enzymes. These enzymes work in concert to protect tissues from oxidative insults and chemical toxicities in human hepatocytes and immune cells. The protective effects of ARE activation are primarily triggered through Nrf2 (NF-E2-related factor) binding to and activating AREs. It is known that Nrf2 controls the production of over 250 antioxidant and detoxification proteins (Hu et al., 2006), thereby protecting tissues by increasing cellular antioxidant content and suppressing inflammatory signaling pathways. The transcription factor Nrf2 is a central link between oxidative chemicals, such as phenolic antioxidants and electrophilic compounds, and the activation of ARE. Nrf2 levels are constitutively low as a consequence of its interaction with Keap1, which targets its degradation (Zipper and Mulcahy, 2002). Electrophiles react with key cysteine residues in Keap1, releasing Nrf2 and allowing its translocation to the nucleus. Once within the nucleus, Nrf2 complexes with coactivators such as p300, and binds to the AREs to induce gene transcription of cytoprotective enzymes, resulting in the prevention of toxicity. Activation of Nrf2 protects tissues by increasing cellular antioxidant content and suppressing inflammatory signaling pathways. Identifying novel and potent Nrf2 activators by using the AREc32 cell line to detect ARE activation by small molecules will lead to the identification and development of probes to study protective pathways in multiple tissues. These specific probes are essential to study the ARE pathway, and eventually to determine whether this pathway does activate genes that could protect against a host of diseases, including cardiovascular diseases, obesity, diabetes, Alzheimer's, and Parkinson's disease.
This project's aim is to identify novel and potent Nrf2 activators by using the AREc32 cell line to detect ARE activation by small molecules, which will lead to the identification and development of probes to study the ARE pathway.
NIH Chemical Genomics Center [NCGC]
NIH Molecular Libraries Probe Centers Network [MLPCN]
Assay Submitter (PI): Curtis Klaassen, University of Kansas Medical Center
Quantification of ARE activation after compound treatment was measured by the Steady-Glo Luciferase (R) assay system (Promega) in AREc32_fluc stable cells. The Steady-Glo reagent acts by cell lysis and generation of a luminescent signal proportional to ARE activation, through the luciferase reporter in the AREc32 stable cell line. AREc32_fluc cells were harvested from T225 flask and resuspended in phenol red free OPTI-MEM medium with 5% FBS. Then 5 microL of 200,000 cells/mL resuspended cells were dispensed into each well of white, solid bottom, 1536-well tissue culture-treated plates using a Multidrop Combi dispenser. After overnight culture at 37 degrees C with 5% CO2, a total of 23 nL of compounds at 5 selected concentrations from the MLSMR/Sytravon or positive control (40 uM stock of CDDO-IM and 2 mM of tBHQ) in DMSO was transferred to each well of the assay plate using a pintool (Kalypsys, San Diego, CA), and the plates were further incubated at 37 degrees C with 5% CO2 for 24 hours. After that, 2 microL of Steady Glo luminescent substrate mix (Promega) was added to each well. The plate was incubated at room temperature for 30 minutes. The plates were measured on a ViewLux plate reader (PerkinElmer) with clear filter.
(In general: In qHTS, concentration-response curves come from the screen itself.)
For the compound `Cc1cc(CNC(=O)c2cccc([N+](=O)[O-])c2)c2ccccc2n1`, the “activation” value was 20.2%.
In the case of `O=C(/C=C/c1ccco1)NC(=S)Nc1nc(-c2ccc(Cl)cc2)cs1`, the “activation” value was 13.6%.
In the case of `Cc1cccc2cc3c(nc12)-c1ccccc1C3=O`, the Potency was 10.3 µM (active).
Consider `COc1ccc(Cc2c(-c3ccccc3)nc3c4ccccc4ccn23)c(C)c1`, for which the Potency was 6.51 µM (active).
The same measure, in the same setting: then `[O-][n+]1onc2c1CCc1c-2nn(-c2ccccc2Cl)[n+]1[O-]`, with 0.92 µM (active).
On the same count and under the same terms, then `O=[N+]([O-])c1ccccc1N/N=C/c1c[nH]c2ccccc12`, with 2.59 µM (active); and `COc1ccc(S(=O)(=O)NCCc2csc3nc(-c4ccc(Cl)cc4)nn23)cc1C`, with 5.17 µM (active); and `CCc1ccc(/C=C/c2c([N+](=O)[O-])c(=O)n(C)c(=O)n2C)cc1`, with 11.6 µM (active).
Same read-out and setting: then `O=C(Nc1ccc(Cl)cn1)c1cnn2cccnc12`, with 5.17 µM (active); and `Cc1cccc(NC(=O)C2CC(=O)N/C(=N/N=C/c3ccco3)S2)c1` (stereo not given), with 2.06 µM (active).
For the compound `Cc1ccc2cc3c(NC(=O)c4ccco4)nn(C)c3nc2c1`, the Potency is 2.59 µM (active).
Still for that read-out and setting: then `O=[N+]([O-])c1ccccc1S(=O)c1ccccc1[N+](=O)[O-]`, with 16.4 µM (active).
Still for that read-out and setting: for `O=C1c2ccccc2C(=O)c2c(Nc3ccc(CCO)cc3)ccc(O)c21` the value was 2.31 µM (active); for `O=C(CCS(=O)(=O)c1ccccc1)Nc1nc2ccc(F)cc2s1`, 18.4 µM (active); for `CCN=c1scc(C)n1/N=C/c1ccsc1`, 7.31 µM (active).
On the same count and under the same terms, then `Cn1c(NCC2CCCCC2)nc2cc(-c3ccsc3)sc2c1=O`, with 2.31 µM (active); and `Brc1ccccc1/C=N/Nc1ccccn1`, with 6.51 µM (active).
As for `O=C(/C(C=Nc1ccc(F)cc1)=C(/O)c1ccco1)C(F)(F)F`, the Potency was 20.6 µM (active).
Take `CCn1nc(C(=O)Nc2cccc3ccccc23)c(Cl)c1Cl`: the Potency is 18.4 µM (active).
As to `COC(=O)c1c(NC(=O)c2ccco2)sc(C)c1C`, the Potency is 2.59 µM (active).
The same measure, in the same setting: for `CCOC(=O)c1sc(NC(=O)c2ccco2)nc1C` the value was 2.59 µM (active); for `O=C(Nc1ccc(Br)c(Cl)c1)c1ccco1`, 2.06 µM (active).
The same measure, in the same setting: then `Cc1ccc(C(=O)Nc2nc(-c3ccco3)c(-c3ccco3)s2)o1`, with 0.92 µM (active).
Regarding `Cc1cc(C)c2oc(-c3ccc(C)c(NC(=O)/C=C/c4ccco4)c3)nc2c1`, the Potency was 2.91 µM (active).
Still for that read-out and setting: then `N#C/C(=C\c1cccc([N+](=O)[O-])c1)c1ccccn1`, with 4.61 µM (active).
Turning to `Cc1cc(NC(=O)c2ccccc2F)nc2c1c(=O)oc1ccccc12`, the Potency is 0.58 µM (active).
Same read-out and setting: then `C/C(=N\NC(=O)CSc1nc2ccccc2s1)c1ccco1`, with 5.17 µM (active); and `CC(/C=N/Nc1nnc2c(n1)[nH]c1ccccc12)=C\c1ccco1`, with 10.3 µM (active); and `CSc1nc2sc3c(c2c(=O)n1C)CCC(C)C3` (stereo not given), with 18.4 µM (active).
As to `N/C(=N\OC(=O)c1cccc2ccccc12)c1cccnc1`, the “activation” value was 5.33%.
